Among the data in PubChem BioAssay AID1347426 (Functional Genomics Laboratory (NCATS/FGL), 2020) are median seed-adjusted z-score values, retold here.

Hit rate of the full screen: of about 31,000 sequences, about 1,400 (4.5%) were called active.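 The calls were made as follows: active = median seed-adjusted z-score above 1 or below -1; inactive = the rest.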 The full list was thinned out, with actives kept by preference.

The nature of this assay: Novel Modifiers of Survival Motor Neuron (SMN) Protein: Gene Identification via Genome-wide siRNA Screen.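 Also: luminescence tracks full-length SMN protein made from the SMN2 reporter.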 The settings on record: HEK293T SMN2-luciferase reporter, siRNA knockdown, 72 h; actives lie on both sides. Summed up:
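siRNA screen, 10418 genes ×3 siRNAs; 1 pmol/well, lipid reverse transfection into HEK293T SMN2-luc reporter line. 72 h, 37 °C, 5% CO2; ONE-Glo readout. Data: neg-ctrl normalized, log10, MAD; hit = MAD >1.0 or < -1.0.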
A general note: Reporter assays use an easily measured gene product as a stand-in for the process of interest.
Turning to GCAGCAUAAUGAAACGUGATT against ARPM1, the median seed-adjusted z-score is -0.0251 (inactive).
Take CAUGGUCACUGCUAGUGUATT against MBOAT1: the median seed-adjusted z-score is -1.22 (active).
On to GGAGCUACUGAGAACAUAATT against HOXD4, for which the median seed-adjusted z-score was 0.566 (inactive).
Next, GCCCUAGAAAGGUCACUGATT against AKR1CL1: 0.488 (inactive).
For GAUUAUAUUUGUCCAGCUATT against ESR2, the median seed-adjusted z-score is -1.1 (active).
Next, AUCAAGUCUUCUUACAAGATT against VDAC2: 0.648 (inactive).
Next, CUCUUUCAAGUAUGAGACATT against INHA: 0.231 (inactive).
Under GCAUCAUCCAGAACACGGATT against ARHGEF18 stands 0.586 (inactive); under GCUCUAACCUCACUAAUCATT against ZNF256, 0.00739 (inactive).
For the sequence CGGUAUAAUCGGAAUCGGATT against MKI67IP, the median seed-adjusted z-score was 0.426 (inactive).
Under GGAGACUAGUAAGCACUAUTT against JARID1B stands 0 (inactive); under GUGCAUGCAGGAGAAGUCATT against GATA2, 0.623 (inactive); under CCCUAGAUAUGGACGAUGATT against UTP3, -1.08 (active).
Next, CGAACAAAACGGGCCUGGATT against FOXA2: 0.883 (inactive).
Next, GGAGGAACUCGAAUCAUUUTT against EIF4EBP2: 0.517 (inactive); GUCCCGCUAUGACUACUUUTT against GRM2: -0.664 (inactive); GAGGGACUAUUUCACGAAATT against PARD3B: 0.306 (inactive).
In the case of GGAGGUAUCUAACAAGAUUTT against LPO, the median seed-adjusted z-score is 0.201 (inactive).
Next, GGAGUUUCCCAUCAAACGATT against PADI4: 0.417 (inactive); CAACUAGUGCAACCAGUAATT against ZNF207: -3.1 (active).
Next, GUUUCUGAUUUAAUAGACATT against ZNF781: 0.0307 (inactive).
Next, ACAUCAACGUGGAACGAGATT against EIF4A1: -1.05 (active); CAAAGUGGAUUCAAAGAUUTT against PRKCH: 0.761 (inactive).
For the sequence UGAUUUACCUGAGCUGUAATT against GSTT2, the median seed-adjusted z-score was 0.0298 (inactive).
Next, UGAGAGCUCUAGAUAUGAATT against ZNF768: 0.169 (inactive); GCACCAAACUUAGCUACGATT against DIS3L2: -0.265 (inactive).
In the case of GCAUGUUGGUUCACUAUGATT against TPST1, the median seed-adjusted z-score is -0.00547 (inactive).
Under CUAUGGACCAGUCAAAUAATT against NDUFB7 stands -0.379 (inactive); under GCUAAUCCAUUUGAUGACATT against PYGO1, -1.23 (active).
Next, GAUGAGUAUGCAAAAUUUATT against ATR: -0.217 (inactive); GCAUCUGCUGUAUCGAUGATT against MCM4: 0.0057 (inactive); GGAUAUUAGUGUCGUGCAATT against ARHGEF7: 0.185 (inactive).
Take GGACGAAGGACGUGCUGUUTT against SHC2: the median seed-adjusted z-score is -0.207 (inactive).
Next, CAGAGAACCCAUUACAUCATT against HADH: 1.11 (active).
As to AGACUAAACUACUCUCGAATT against WDR46, the median seed-adjusted z-score is -0.136 (inactive).
Next, CCACUUUAAUAAACGUGCUTT against TIMM10: 0.0738 (inactive); ACAGCGACCUUGCAAAGAATT against ZNF496: -0.971 (inactive).
Next, CAGAGAACCUUCAAGUUAATT against ZNF239: -0.191 (inactive); CGAGUUCUAUCUUGAGAAUTT against TEX13A: -1.22 (active); CUAAGAAUCUGCUUAGUAATT against CLDN5: 0 (inactive).
Under CGGUAAAUGUCACUCGUGATT against PRKG1 stands 0 (inactive).
Take GACCGUACGAGGCAAGUAATT against PAX1: the median seed-adjusted z-score is -0.111 (inactive).
As for GCCUAUUCCUUCAAGUAUUTT against SUPT6H, the median seed-adjusted z-score is -2.54 (active).
With GGACGAGACUCAGAGUCAUTT against CD93, the median seed-adjusted z-score was -0.0879 (inactive).
Next, GAACAACACGACCAACAGATT against PRKD2: 0.00493 (inactive).
Next, GUGCUUUGGUGGUACUAUUTT against ELOVL2: -0.456 (inactive); GAAUGGAGGUCAACUAUAUTT against UBE2E2: -1.77 (active); GGUGCUGAAUGUGGAGUAATT against DNAJC3: 0.502 (inactive).
Consider CAGAAUCGCUUCUACAAGATT against SPAG6, for which the median seed-adjusted z-score was -0.439 (inactive).
As for CAGGUACAGCGCAUCGUUATT against EDC4, the median seed-adjusted z-score is 0 (inactive).
Under GAGCUGAUCUGUUACAAGUTT against DAK stands -0.372 (inactive).
Next, GCAGCGAGUCAGUAACUUUTT against SUPT4H1: -1.01 (active); GGAAGGCUUUUAGCAAUGATT against ZNF570: 0.662 (inactive); ACUACUUCCUGAACCGGGATT against CD2BP2: -0.455 (inactive).
Next, GCAAGAUAGCUCAACCCAATT against ADAMTS12: -0.0721 (inactive); ACACCUGCCUGGUAGAGAATT against FGFR4: 0.0825 (inactive).
As to GUAGUGAAGUGUAUCCGGATT against ANXA6, the median seed-adjusted z-score was -1.01 (active).
Next, CGAGCAAUUUAGAGACUUATT against PCDHGA3: 0.27 (inactive); CCCUCGAAUUCGCAUAGAATT against DIS3: 0.266 (inactive); GCGGUUUACUAUAGACAAATT against IKBKAP: -0.0316 (inactive).
For the sequence GCAAUUCCCAAGAUCCUUATT against LAMB1, the median seed-adjusted z-score was 1.07 (active).
Under GAGUUAUGCAAGACAGUAUTT against MYSM1 stands -0.116 (inactive); under GCAUGAGUGUUGAUAGGUATT against AGTR2, 0.204 (inactive); under GGAACACCUUUAGUCAUGATT against ZNF790, 0.245 (inactive).
CACUAGUUUUGUUAGCGAATT against ATP13A4: the median seed-adjusted z-score was -1.09 (active).
Next, GGCUGUAUGAGCACCGUUATT against TGIF1: 0.303 (inactive); GCCGGAAACAAAUACGUGATT against ZNF677: -0.441 (inactive); GAACCGCUACAAGAACAUUTT against PTPN6: -0.515 (inactive).
Next, GGUCUAUACAGAGUCAAUATT against MRCL3: -0.00909 (inactive).
